# Reference: the supplement of paper PMC10037445
# ± gives the standard deviation of the averaged measurements. In all, about 2,900 compounds were measured (“NF-kB SEAP reporter activity, fold change vs agonist alone”: median about 0.99, highest 2% from about 2.6 on). This is one part of a sample in which the highest values are shown more often than they occur.
# Experiments:
# RAW-Dual [1] = assay: NF-kB SEAP reporter activity, fold change vs agonist alone; cytotoxicity flag (confluency mask): not cytotoxic; higher = enhanced NF-kB activity
# Method in brief: (§1)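 RAW-Dual macrophages were seeded in DMEM at 50,000 cells/well in 384-well plates, given 50 nL of library stock by pin tool, and given a PRR agonist 1 h later. Plates were held at 37 °C, 5% CO2 for 20 hours, after which supernatant was read for IRF by QuantiLuc luminescence and for NF-κB by QuantiBlue absorbance at 620 nm. Reporter activity is expressed as fold change over wells that received agonist alone. A well was called cytotoxic when IncuCyte confluency fell below 70% of agonist controls in both mask sets.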
# RAW-Dual [2] = assay: NF-kB SEAP reporter activity, fold change vs agonist alone; higher = enhanced NF-kB activity; settings: library stock concentration (final ~1000-fold dilution): 10 mM
# Method in brief: as §1
# RAW-Dual [3] = assay: NF-kB SEAP reporter activity, fold change vs agonist alone; cytotoxicity flag (confluency mask): cytotoxic (confluency <70% of control); higher = enhanced NF-kB activity
# Method in brief: as §1
# [4] = agonist: ODN 1826 (TLR9) 0.5 ug/mL
# [5] = agonist: Pam2CSK4 (TLR2/6) 0.1 ug/mL
# [6] = agonist: Pam3CSK4 (TLR2/1) 0.1 ug/mL
# [7] = cytotoxicity flag (confluency mask): not cytotoxic, agonist: Imiquimod (TLR7) […]
# [8] = cytotoxicity flag (confluency mask): not cytotoxic, agonist: MPLA (TLR4) […]
compound,measurement,setting,value
COc1cc(C(N)=O)nc(-c2cccc(C#C[C@]3(O)CCN(C)C3=O)c2)c1 (library stock concentration (final ~1000-fold dilution): 10 mM),NF-kB SEAP reporter activity,RAW-Dual [1]; agonist: LPS (TLR4) 0.1 ug/mL,1.39
same,NF-kB SEAP reporter activity,RAW-Dual [1]; [4],0.529
same,NF-kB SEAP reporter activity,RAW-Dual [1]; [5],0.699
same,NF-kB SEAP reporter activity,RAW-Dual [1]; [6],0.966
COc1cc(C(N)=O)nc(-c2cccc(C#C[C@]3(O)CCN(C)C3=O)c2)c1,NF-kB SEAP reporter activity,RAW-Dual [2]; [7],0.839
same,NF-kB SEAP reporter activity,RAW-Dual [2]; [8],0.915
Cc1noc(C)c1-c1ccc(-c2cc(C(N)=O)c(NC(N)=O)s2)c(OC2CCNC2)c1 (configuration not stated) (library stock concentration (final ~1000-fold dilution): 10 mM),NF-kB SEAP reporter activity,RAW-Dual [1]; agonist: LPS (TLR4) 0.1 ug/mL,0.567 ± 0.07
same,NF-kB SEAP reporter activity,RAW-Dual [1]; [4],0.449 ± 0.019
same,NF-kB SEAP reporter activity,RAW-Dual [1]; [5],0.275 ± 0.0078
same,NF-kB SEAP reporter activity,RAW-Dual [1]; [6],0.392 ± 0.058
Cc1noc(C)c1-c1ccc(-c2cc(C(N)=O)c(NC(N)=O)s2)c(OC2CCNC2)c1 (configuration not stated),NF-kB SEAP reporter activity,RAW-Dual [2]; [7],0.654 ± 0.054
same,NF-kB SEAP reporter activity,RAW-Dual [2]; [8],0.683 ± 0.15
CCN(C(=O)c1c(O)n(C)c2cccc(Cl)c2c1=O)c1ccccc1 (library stock concentration (final ~1000-fold dilution): 10 mM),NF-kB SEAP reporter activity,RAW-Dual [1]; agonist: LPS (TLR4) 0.1 ug/mL,1.08
same,NF-kB SEAP reporter activity,RAW-Dual [1]; [4],1.06
same,NF-kB SEAP reporter activity,RAW-Dual [1]; [5],1.01
same,NF-kB SEAP reporter activity,RAW-Dual [1]; [6],1
CCN(C(=O)c1c(O)n(C)c2cccc(Cl)c2c1=O)c1ccccc1,NF-kB SEAP reporter activity,RAW-Dual [2]; [7],0.913
same,NF-kB SEAP reporter activity,RAW-Dual [2]; [8],0.993
C=C(Cc1ccccc1Cl)C(=O)OCC (library stock concentration (final ~1000-fold dilution): 10 mM),NF-kB SEAP reporter activity,RAW-Dual [3]; agonist: LPS (TLR4) 0.1 ug/mL,0.636
same,NF-kB SEAP reporter activity,RAW-Dual [3]; [4],0.588
same,NF-kB SEAP reporter activity,RAW-Dual [3]; [5],0.682
same,NF-kB SEAP reporter activity,RAW-Dual [3]; [6],0.806
C=C(Cc1ccccc1Cl)C(=O)OCC,NF-kB SEAP reporter activity,"RAW-Dual [2]; cytotoxicity flag (confluency mask): cytotoxic (confluency <70% of control), agonist: Imiquimod (TLR7) […]",0.73
same,NF-kB SEAP reporter activity,"RAW-Dual [2]; cytotoxicity flag (confluency mask): cytotoxic (confluency <70% of control), agonist: MPLA (TLR4) […]",0.891
Cn1cc(-c2cc(Oc3cc(F)c(NC(=O)C4(C(=O)Nc5ccccc5)CC4)cc3F)ccn2)cn1,NF-kB SEAP reporter activity,RAW-Dual [2]; [7],0.974
same,NF-kB SEAP reporter activity,RAW-Dual [2]; [8],1.71
COc1cc2nccc(Oc3ccc(NC(=O)C4(C(=O)Nc5ccc(F)cc5)CC4)cc3)c2cc1OC.O=C(O)CC(O)C(=O)O,NF-kB SEAP reporter activity,RAW-Dual [2]; [7],0.796
same,NF-kB SEAP reporter activity,RAW-Dual [2]; [8],0.939
COc1cc2nccc(Oc3ccc(NC(=O)C4(C(=O)Nc5ccc(F)cc5)CC4)cc3)c2cc1OC.O=C(O)CC(O)C(=O)O (library stock concentration (final ~1000-fold dilution): 10 mM),NF-kB SEAP reporter activity,RAW-Dual [1]; agonist: LPS (TLR4) 0.1 ug/mL,0.861
same,NF-kB SEAP reporter activity,RAW-Dual [1]; [4],0.525
same,NF-kB SEAP reporter activity,RAW-Dual [1]; [5],0.284
same,NF-kB SEAP reporter activity,RAW-Dual [1]; [6],0.277
Cn1cc(-c2cc(Oc3cc(F)c(NC(=O)C4(C(=O)Nc5ccccc5)CC4)cc3F)ccn2)cn1 (library stock concentration (final ~1000-fold dilution): 10 mM),NF-kB SEAP reporter activity,RAW-Dual [1]; agonist: LPS (TLR4) 0.1 ug/mL,3.09
same,NF-kB SEAP reporter activity,RAW-Dual [1]; [4],0.863
same,NF-kB SEAP reporter activity,RAW-Dual [1]; [5],0.629
same,NF-kB SEAP reporter activity,RAW-Dual [1]; [6],0.98
COCCNCc1ccc(-c2cc3nccc(Oc4ccc(NC(=O)C5(C(=O)Nc6ccc(F)cc6)CC5)cc4F)c3s2)nc1 (library stock concentration (final ~1000-fold dilution): 10 mM),NF-kB SEAP reporter activity,RAW-Dual [1]; agonist: LPS (TLR4) 0.1 ug/mL,0.36
same,NF-kB SEAP reporter activity,RAW-Dual [1]; [4],0.205
same,NF-kB SEAP reporter activity,RAW-Dual [1]; [5],0.0909
same,NF-kB SEAP reporter activity,RAW-Dual [1]; [6],0.149
COCCNCc1ccc(-c2cc3nccc(Oc4ccc(NC(=O)C5(C(=O)Nc6ccc(F)cc6)CC5)cc4F)c3s2)nc1,NF-kB SEAP reporter activity,RAW-Dual [2]; [7],0.327
same,NF-kB SEAP reporter activity,RAW-Dual [2]; [8],0.388
